Test results reported in PubChem BioAssay.
Active and inactive are the calls of the source.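 How the source made its calls, unless noted: active means compounds lowering colon cancer cell viability after pretreatment blocking the GSK3B kinase; inactive means the rest.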

Columns and labels:
[1] = stimulators of nuclear beta-catenin in C2C12, primary screen, imaging, WNT3A-conditioned medium, mouse C2C12, NPC library (AID 1117326; in the data active means nuclear beta-catenin stimulation mostly above about 4.2%, no sharp cut-off; inactive means mostly below about 10%; further: reference of the scale not given here); conditions: stronger effect = higher value
[2] = stimulators of insulin release from INS-1E, primary screen, cell-based, 5 mM glucose, NPC library (AID 1117329;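 active means compound raises insulin release from rat beta cells at 5 mM glucose, no numeric limit stated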; further: reference of the scale not given here); conditions: rat INS-1E insulin secretion, at 10 µM, stronger effect = higher value
[3] = growth inhibition of GSK3B-pretreated HCT116 cells – cell-based, CellTiter-Glo, 0.2 to 20 µM (AID 1117336); conditions: HCT116 viability after GSK3B inhibitor, at 20 µM, stronger effect = higher value
[4] = inhibition of endothelial tube formation, primary screen, imaging, VEGF stimulated, CD31 staining, tube area, NPC library (AID 1117340;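 active means compound that reduces growth-factor-driven endothelial tube area in a mixed cell culture, no cutoff stated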); conditions: VEGF-stimulated ADSC/ECFC co-culture, at 10 µM, stronger effect = higher value
[5] = glucagon-like peptide 1 release enhancers, primary assay, NCI-H716 cell line, NPC library (AID 1117341;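 active means compound raises GLP1 secretion from the human gut endocrine cells, with no numeric limit stated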; further: reference of the scale not given here); conditions: NCI-H716 cells, at 10 µM, stronger effect = higher value
[6] = HCT116 colon cancer cell growth inhibition, primary screen, CellTiter-Glo luminescence, NPC library (AID 1117342;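 active means compounds that lower survival of HCT116 colon cancer cells in the luminescence readout, no numeric limit stated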); conditions: at 20 µM (top of the series)
[7] = CellTiter-Glo luminescent readout of SW480 viability loss, NPC library primary (AID 1117343;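 active means compounds that lower viability of the colon cancer cells in the luminescence readout, with no numeric limit stated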); conditions: CellTiter-Glo luminescence; at 20 µM (top of the series)
[8] = decreased DLD-1 cellular survival, CellTiter-Glo luminescent readout, NPC compound collection, primary HTS (AID 1117346;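 active means compounds that lower survival of DLD-1 colon cancer cells in the luminescence readout, no cutoff given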); conditions: DLD-1 viability, CellTiter-Glo luminescence; at 20 µM (top of the series)

Compound | nuclear beta-catenin stimulation ([1]; at 10 µM) | nuclear beta-catenin stimulation ([1]; stimulation, at 2 µM) [%] | insulin secretion stimulation [2] | viability decrease [3] | tube area decrease [4] | GLP1 secretion stimulation [5] | inhibition of viability [6] | viability decrease (inhibition) [7] | viability decrease (inhibition) [8]
N#C/C(=C1\SCC(c2ccccc2Cl)S1)n1ccnc1 (centres undefined) | 2% (inactive) | 2.6 | -2.4% (inactive) | 13.1% (inactive) | 21.9% (inactive) | 0.1% (inactive) | 21.7% (inactive) | 85.4% (active) | 35.2% (inactive)
Fc1ccc(C(c2ccc(F)cc2)N2CCNCC2)cc1 | -0.2% (inactive) | 0.1 | 16.6% (inactive) | 29.7% (inactive) | 13.9% (inactive) | 7.5% (inactive) | 79.8% (active) | 72.4% (active) | 25.2% (inactive)
COc1cc(O)cc(O)c1 | 1.6% (inactive) | -0.2 | 4.5% (inactive) | -4.6% (inactive) | 10.6% (inactive) | -9.8% (inactive) | 7.93% (inactive) | 4% (inactive) | -9.1% (inactive)
c1ccc(-n2cnnn2)cc1 | 0.3% (inactive) | 0.9 | 1.9% (inactive) | -7.2% (inactive) | 23.2% (inactive) | -5% (inactive) | 1.7% (inactive) | 10.4% (inactive) | 1.4% (inactive)
CC[N+](CC)(CC)CCOC(=O)C(C1CCCC1)C1CCCC1 | 1.2% (inactive) | 2 | 0.5% (inactive) | 28.7% (inactive) | 8.3% (inactive) | 1.6% (inactive) | 21.8% (inactive) | -14.4% (inactive) | 4.1% (inactive)
CCCCCCCCCCCC(=O)[O][Sn]([CH2]CCC)([CH2]CCC)[O]C(=O)CCCCCCCCCCC | 75.9% (active) | 7.2 | 0% (inactive) | -72% (inactive) | 94.7% (active) | 49% (active) | 5.07% (inactive) | 133% (active) | 101% (active)
FC1(F)C(F)(F)C(F)(F)C2(F)C(F)(F)C(F)(F)C(F)(F)C(F)(F)C2(F)C1(F)F (centres undefined) | -0.7% (inactive) | 0.3 | 1.3% (inactive) | 17% (inactive) | 10.2% (inactive) | -0.8% (inactive) | -2.93% (inactive) | 21.7% (inactive) | -11.3% (inactive)
COc1ccccc1OC(=O)Oc1ccccc1OC | 1.1% (inactive) | 0.3 | -2.4% (inactive) | 6.05% (inactive) | 14.8% (inactive) | 1.6% (inactive) | 3.6% (inactive) | 31.6% (inactive) | 14.4% (inactive)
CCN(CC)c1ccc(C(=C2C=CC(=[N+](CC)CC)C=C2)c2cc(S(=O)(=O)O)ccc2S(=O)(=O)[O-])cc1 | 0.8% (inactive) | 4.4 | 1.5% (inactive) | 1.1% (inactive) | 10.6% (inactive) | -12.8% (inactive) | 20.3% (inactive) | 52.8% (active) | 13% (inactive)
COc1cc(C(=O)N2CCCCCCC2)cc(OC)c1OC | 0.9% (inactive) | -1.2 | 5% (inactive) | -2.3% (inactive) | -2.6% (inactive) | 2.6% (inactive) | 17.8% (inactive) | -7.8% (inactive) | 7.8% (inactive)
CCc1cccc2c(CCO)c[nH]c12 | 1.1% (inactive) | 0.4 | 0.7% (inactive) | 12.2% (inactive) | -19.3% (inactive) | 0.1% (inactive) | -1.1% (inactive) | -18% (inactive) | -6.5% (inactive)
O=C(O)CNC(=O)c1ccccc1 | 1.3% (inactive) | 1.4 | -1.9% (inactive) | -9.35% (inactive) | -7.6% (inactive) | 4% (inactive) | -1.6% (inactive) | 24.7% (inactive) | 2.1% (inactive)
CCOc1ccc(S(=O)(=O)O)c2cccnc12 | -0.1% (inactive) | 0.5 | 6% (inactive) | -10.2% (inactive) | -5.5% (inactive) | -3.3% (inactive) | -0.3% (inactive) | 1.9% (inactive) | 0.1% (inactive)
COC(=O)C(CN)c1c[nH]c2ccc(OC)cc12 (centres undefined) | -2.2% (inactive) | -1 | 2.3% (inactive) | -18.2% (inactive) | 5.7% (inactive) | 7.7% (inactive) | 8.5% (inactive) | 19.4% (inactive) | 16.7% (inactive)
CCOc1c(N2CCOCC2)cnn(C)c1=O | -0.3% (inactive) | 4.4 | 1.5% (inactive) | -36.6% (inactive) | 4.1% (inactive) | 0.1% (inactive) | 11.2% (inactive) | 7.7% (inactive) | -14.1% (inactive)
Nc1nc(-c2ccccc2)c(Br)c(=O)[nH]1 | 3.6% (inactive) | 2.1 | -0.7% (inactive) | -50.3% (inactive) | 17% (inactive) | 3.9% (inactive) | -10.9% (inactive) | 11.9% (inactive) | 0.7% (inactive)
